Inconclusive results are not listed. Active and inactive are the calls of the source. Unless noted, calls come from the whole dose curve.
Columns and labels:
[1] = Nuclear factor erythroid 2-related factor 2/antioxidant responsive element (Nrf2/ARE) small molecule agonists: qHTS cell viability counter screen in human keratinocytes (AID 1919968; active = well fitted curve in the direction sought with a large enough effect in the repeat runs; an effect the other way counts as inactive or inconclusive; note: nearly all actives have a fitted effect of over 55% in size)
Outline: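 CellTiter-Fluor fluorescence, read 1 h after reagent, gave viability in the same wells as the ARE-luciferase assay. KeratinoSens cells (1,500/well) had 23 h compound exposure at 37 C/5% CO2 following 5 h plating.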

[2] = Nuclear factor erythroid 2-related factor 2/antioxidant responsive element (Nrf2/ARE) small molecule agonists: luciferase reporter gene qHTS assay in human keratinocytes (AID 1919969); note: nearly all actives have a fitted effect of over 35% in size
[3] = target: Gonadotropin-releasing hormone receptor (Homo sapiens) (UniProt P30968); assay: Human gonadotropin-releasing hormone receptor (GnRHR) small molecule agonists, calcium flux assay in GnRHR-HEK293 cells (AID 1920063); note: nearly all actives have a fitted effect of over 35% in size
Gonadotropin-releasing hormone receptor (Homo sapiens), sequence (P30968 whole entry, looked up): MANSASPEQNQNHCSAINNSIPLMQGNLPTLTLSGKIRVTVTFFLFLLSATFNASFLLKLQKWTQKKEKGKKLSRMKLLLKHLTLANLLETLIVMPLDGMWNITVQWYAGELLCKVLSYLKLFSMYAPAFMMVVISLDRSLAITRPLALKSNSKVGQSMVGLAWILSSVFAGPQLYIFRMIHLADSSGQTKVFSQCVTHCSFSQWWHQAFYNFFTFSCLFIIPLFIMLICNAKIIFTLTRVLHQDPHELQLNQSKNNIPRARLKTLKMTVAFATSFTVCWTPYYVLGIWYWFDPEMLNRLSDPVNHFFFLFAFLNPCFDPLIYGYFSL
Outline: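 Agonist mode: compounds at 15 concentrations, in triplicate, went onto calcium dye-loaded GnRHR-HEK293 cells. Intracellular calcium was then followed as 480/540 nm fluorescence at 1 s intervals over 3 min.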

[4] = target: KiSS-1 receptor (Homo sapiens) (UniProt Q969F8); assay: Human kisspeptin (KISS1R) small molecule agonists, calcium flux assay in KISS1R-HEK293 cells (AID 1920064; active = well fitted curve in the direction sought with a large enough effect in the repeat runs; an effect the other way counts as inactive or inconclusive)
KiSS-1 receptor (Homo sapiens), sequence (Q969F8 whole entry, looked up): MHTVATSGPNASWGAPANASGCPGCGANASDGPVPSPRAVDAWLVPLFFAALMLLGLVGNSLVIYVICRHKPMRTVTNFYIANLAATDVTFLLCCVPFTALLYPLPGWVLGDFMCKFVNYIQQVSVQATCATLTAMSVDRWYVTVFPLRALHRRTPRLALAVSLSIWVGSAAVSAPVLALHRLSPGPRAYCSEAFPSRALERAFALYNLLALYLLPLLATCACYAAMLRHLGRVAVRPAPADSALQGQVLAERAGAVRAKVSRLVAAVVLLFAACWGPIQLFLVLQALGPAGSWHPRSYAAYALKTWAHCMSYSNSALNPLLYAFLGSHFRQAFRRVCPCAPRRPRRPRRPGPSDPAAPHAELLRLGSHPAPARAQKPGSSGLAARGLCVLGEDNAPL
Outline: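 Agonist mode: intracellular calcium rise tracked at 1 s intervals over 3 min (480/540 nm) immediately after compound addition to dye-loaded KISS1R-HEK293 stable cells. Each compound tested at 15 concentrations in triplicate.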

[5] = p53 small molecule agonists, cell-based qHTS assay with rat liver microsomes (AID 1963578)
Outline: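 Compound in DMSO added to p53RE-bla cells 5 h post-plating; rat microsomes/NADPH 0.5 mg/mL final; 16 h, 37 C; LiveBLAzer 2 h RT.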

[6] = p53 small molecule agonists, cell-based qHTS assay with human liver microsomes: qHTS cell viability counter screen (AID 1963579); note: nearly all actives have a fitted effect of over 45% in size
Outline: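 HLM-supplemented (0.5 mg/mL final) and NADPH-supplemented (0.5 mg/mL final) p53RE-bla cultures, 4,000 cells per well, were dosed with compounds in DMSO for 16 h at 37 C; luminescent ATP detection (CellTiter-Glo, 30 min, room temperature) quantified surviving cells.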

[7] = p53 small molecule agonists, cell-based qHTS assay with rat liver microsomes: qHTS cell viability counter screen (AID 1963580); note: nearly all actives have a fitted effect of over 45% in size
Outline: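 Luminescent ATP readout (CellTiter-Glo, 30 min at room temperature) reports viability of p53RE-bla HCT-116 cells after 16 h at 37 C with test compounds under metabolic activation by rat liver microsomes and NADPH at 0.5 mg/mL final each.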

[8] = p53 small molecule agonists, cell-based qHTS assay: qHTS cell viability counter screen (AID 1963581); note: nearly all actives have a fitted effect of over 45% in size
Outline: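 Counter screen read by CellTiter-Glo luminescence (ATP content, 30 min at room temperature), run in the same wells as the beta-lactamase reporter read. HCT-116 p53RE-bla cells saw compounds for 16 h at 37 C.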

[9] = p53 small molecule agonists, cell-based qHTS assay (AID 1963582; active = well fitted activation curve with a large enough effect in the signal ratio in the repeat runs, not every such curve was filed as active; the % refers to the signal ratio)
Outline: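 Read-out is beta-lactamase FRET fluorescence after 2 h at room temperature with LiveBLAzer B/G substrate. p53 response element-bla cells were treated 16 h at 37 C with compounds in DMSO, added 5 h after seeding.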

[10] = target: 5-hydroxytryptamine receptor 2A (Homo sapiens) (UniProt P28223); assay: 5-hydroxytryptamine receptor 2A (HTR2A) small molecule antagonists, cell-based qHTS assay (AID 1963586); note: nearly all actives have a fitted effect of over 45% in size
5-hydroxytryptamine receptor 2A (Homo sapiens), sequence (P28223 whole entry, looked up): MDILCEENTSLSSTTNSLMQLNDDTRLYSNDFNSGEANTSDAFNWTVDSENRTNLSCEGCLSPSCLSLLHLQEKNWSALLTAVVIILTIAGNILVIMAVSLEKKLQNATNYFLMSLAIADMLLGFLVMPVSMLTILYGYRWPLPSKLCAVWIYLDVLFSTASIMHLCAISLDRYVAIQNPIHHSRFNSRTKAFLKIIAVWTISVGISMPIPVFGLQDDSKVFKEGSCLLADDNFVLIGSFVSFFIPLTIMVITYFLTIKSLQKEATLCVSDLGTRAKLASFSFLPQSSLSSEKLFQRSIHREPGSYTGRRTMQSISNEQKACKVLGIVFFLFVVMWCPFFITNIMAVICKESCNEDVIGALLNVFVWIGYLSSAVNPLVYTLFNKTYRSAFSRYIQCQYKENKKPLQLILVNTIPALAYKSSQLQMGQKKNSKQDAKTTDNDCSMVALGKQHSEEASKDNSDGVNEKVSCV
Outline: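 CHO cells stably expressing human HTR2A were plated for 18 h at 37 C, then loaded with calcium dye for 1 h. Compounds were preincubated 5 min at room temperature before DOI (4 nM solution) was added. Kinetic fluorescence was read for 3 min.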

[11] = target: 5-hydroxytryptamine receptor 2A (Homo sapiens) (UniProt P28223); assay: 5-hydroxytryptamine receptor 2A (HTR2A) small molecule agonists, cell-based qHTS assay (AID 1963587); note: nearly all actives have a fitted effect of over 30% in size
Outline: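 HTR2A-CHO cells, plated 18 h at 37 C/5% CO2, dye-loaded 1 h at 37 C; compounds in DMSO added by pin tool (agonist mode). Intracellular calcium flux read as kinetic fluorescence on FDSS over 2 min at 1 s intervals.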

[12] = target: Muscarinic acetylcholine receptor M1 (Homo sapiens) (UniProt P11229); assay: Cholinergic receptor muscarinic 1 (CHRM1) small molecule antagonists, cell-based qHTS assay (AID 1963588); note: nearly all actives have a fitted effect of over 40% in size
Muscarinic acetylcholine receptor M1 (Homo sapiens), sequence (P11229 whole entry, looked up): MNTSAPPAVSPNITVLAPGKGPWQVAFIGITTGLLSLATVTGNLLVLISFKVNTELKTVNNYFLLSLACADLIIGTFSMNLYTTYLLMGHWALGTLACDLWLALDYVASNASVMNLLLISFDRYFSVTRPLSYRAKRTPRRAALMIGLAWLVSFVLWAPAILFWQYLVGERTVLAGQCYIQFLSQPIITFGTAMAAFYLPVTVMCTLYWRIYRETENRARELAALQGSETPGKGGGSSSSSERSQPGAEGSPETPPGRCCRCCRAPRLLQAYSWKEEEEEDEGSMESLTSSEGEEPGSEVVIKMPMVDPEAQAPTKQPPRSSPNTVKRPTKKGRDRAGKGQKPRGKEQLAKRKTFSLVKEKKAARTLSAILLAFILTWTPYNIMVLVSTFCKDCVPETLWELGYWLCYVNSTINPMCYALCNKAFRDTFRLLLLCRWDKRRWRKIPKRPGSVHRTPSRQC
Outline: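 Compounds were tested at 15 concentrations in three independent runs. Dye-loaded CHRM1-CHO cells were exposed 5 min at room temperature before stimulation by acetylcholine added at 50nM. Intracellular calcium was read kinetically on FDSS for 3 min.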

[13] = target: Muscarinic acetylcholine receptor M1 (Homo sapiens) (UniProt P11229); assay: Cholinergic receptor muscarinic 1 (CHRM1) small molecule agonists, cell-based qHTS assay (AID 1963589); note: nearly all actives have a fitted effect of over 35% in size
Outline: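 Agonist-mode calcium-flux screen: compounds at 15 concentrations, three independent runs, were pin-transferred onto dye-loaded human CHRM1-CHO cells. Fluorescence was then recorded kinetically every second over minutes.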

[14] = cAMP Responsive Elements (CRE) small molecule agonists, cell-based qHTS assay (AID 1963590)
Outline: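 Agonist mode: compound added to CRE-bla HEK 293T cells (2,000/well, 18 h after plating) for 3 h at 37 C/5% CO2. Reporter activity detected via FRET beta-lactamase substrate, 2 h room-temperature loading.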

[15] = cAMP Responsive Elements (CRE) small molecule antagonists, cell-based qHTS assay (AID 1963591; active = well fitted inhibition curve with a large enough effect in the signal ratio in the repeat runs, not every such curve was filed as active; the % refers to the signal ratio)
Outline: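 Antagonist mode: compounds are added alongside the adenylyl cyclase activator NKH477 (0.25 uM final) to CRE-bla HEK293T cells for 3 h. LiveBLAzer FRET substrate, 2 h at room temperature, reports bla expression.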

[16] = target: Beta-2 adrenergic receptor (Homo sapiens) (UniProt P07550); assay: Adrenergic beta2 receptor (ADRB2) small molecule antagonists, cell-based qHTS assay (AID 1963592); note: series mostly up to about 92 µM; nearly all actives have a fitted effect of over 50% in size
Beta-2 adrenergic receptor (Homo sapiens), sequence (P07550 whole entry, looked up): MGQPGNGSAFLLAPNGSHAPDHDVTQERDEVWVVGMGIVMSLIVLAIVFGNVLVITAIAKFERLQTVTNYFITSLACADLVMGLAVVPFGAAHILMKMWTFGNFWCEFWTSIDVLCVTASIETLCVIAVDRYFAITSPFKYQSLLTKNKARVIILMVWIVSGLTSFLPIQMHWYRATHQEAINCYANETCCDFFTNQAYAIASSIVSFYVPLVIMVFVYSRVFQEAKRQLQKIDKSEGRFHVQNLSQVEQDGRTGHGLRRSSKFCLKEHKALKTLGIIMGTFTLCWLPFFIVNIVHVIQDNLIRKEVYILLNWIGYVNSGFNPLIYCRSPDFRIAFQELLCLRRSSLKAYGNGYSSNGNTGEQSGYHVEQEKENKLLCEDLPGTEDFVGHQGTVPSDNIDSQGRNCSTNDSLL
Outline: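 Assay format: CHO-ADRB2 cells, 18-20hr seeding at 37C/5% CO2, then compound plus 1nM isoproterenol agonist mix for 0.5hr RT. Homogeneous time-resolved fluorescence cAMP detection after 1hr, expressed as 665/615 nm ratio.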

[17] = target: D(2) dopamine receptor (Homo sapiens) (UniProt P14416); assay: Dopamine D2 receptor (DRD2) small molecule agonists, cell-based qHTS assay (AID 1963594); note: nearly all actives have a fitted effect of over 35% in size
D(2) dopamine receptor (Homo sapiens), sequence (P14416 whole entry, looked up): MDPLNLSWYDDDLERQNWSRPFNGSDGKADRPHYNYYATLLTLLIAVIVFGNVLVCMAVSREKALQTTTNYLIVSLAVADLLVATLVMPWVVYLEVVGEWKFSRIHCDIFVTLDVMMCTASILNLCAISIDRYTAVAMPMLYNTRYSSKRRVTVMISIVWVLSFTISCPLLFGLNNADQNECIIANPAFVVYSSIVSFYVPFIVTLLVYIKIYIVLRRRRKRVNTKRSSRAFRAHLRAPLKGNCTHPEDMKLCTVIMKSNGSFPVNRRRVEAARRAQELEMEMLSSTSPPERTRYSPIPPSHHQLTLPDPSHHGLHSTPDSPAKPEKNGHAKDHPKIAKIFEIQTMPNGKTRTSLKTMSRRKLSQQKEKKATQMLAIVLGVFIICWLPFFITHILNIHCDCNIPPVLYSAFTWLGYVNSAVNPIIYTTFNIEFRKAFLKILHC
Outline: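 HEK293 cells stably expressing DRD2 were cultured 24 h at 37 C, then given Ro20-1724 (0.1 mM final) and compounds for 10 min at room temperature. NKH477 (200nM) was then added for 30 min. cAMP was read by HTRF.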

[18] = target: D(2) dopamine receptor (Homo sapiens) (UniProt P14416); assay: Dopamine D2 receptor (DRD2) small molecule antagonists, cell-based qHTS assay (AID 1963595; active = well fitted inhibition curve with a large enough effect in the signal ratio in the repeat runs, with a control signal flat; the % refers to the signal ratio)
Outline: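 HEK293 cells stably expressing DRD2 were preincubated with 0.1 mM Ro20-1724, then with compound for 10 min at room temperature. Cells were stimulated with 200 nM NKH477 plus 12 nM quinpirole for 30 min, and cAMP was read by HTRF.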

[19] = G protein-coupled receptor (GPCR) small molecule agonists, calcium flux assay: HEK293 wild type cell line counter screen (AID 1920065)
Outline: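 Calcium flux counter screen: compound added in agonist mode at 15 concentrations in triplicate to dye-loaded parental HEK293 cells. Fluorescence (480/540) read kinetically for 3 min; ATP served as positive control.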

[20] = target: Beta-2 adrenergic receptor (Homo sapiens) (UniProt P07550); assay: Adrenergic beta2 receptor (ADRB2) small molecule agonists, cell-based qHTS assay (AID 1963593);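 note: CHO cells stably overexpressing human ADRB2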
Outline: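 CHO cells stably over-expressing ADRB2 were plated overnight at 37C, then dosed with compounds plus a stimulation mix containing 100uM IBMX and 25uM Ro-20-1724 for 0.5hr at room temperature. cAMP was measured by HTRF competition, 1hr.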
% is set by controls: 0 for no effect and ±100 for the full control effect.

C=CCCCC
inactive: Potency [1] | Potency [2] | Potency [3] | outcome [4] | Potency [5] | Potency [6] | Potency [7] | Potency [8] | Potency [9] | Potency [10] | Potency [11] | Potency [12] | Potency [13] | Potency [14] | Potency [15] | Potency [16] | Potency [17] | Potency [18]

Clc1cccnc1
inactive: Potency [1] | Potency [2] | Potency [3] | outcome [4] | Potency [5] | Potency [6] | Potency [7] | Potency [8] | Potency [9] | Potency [10] | Potency [11] | Potency [12] | Potency [13] | Potency [14] | Potency [15] | Potency [16] | Potency [17] | Potency [18]

CC1CCCCC1
inactive: Potency [1] | Potency [2] | Potency [3] | outcome [4] | Potency [5] | Potency [6] | Potency [7] | Potency [8] | Potency [9] | Potency [10] | Potency [12] | Potency [13] | Potency [14] | Potency [15] | Potency [16] | Potency [17] | Potency [18]

CCc1nccnc1CC
inactive: activity change, negative = cytotoxicity [1] 5.52% [at 19 µM] | activity, positive = activation [2] 0.453% [at 19 µM] | activity change [3] -0.658% [at 11.8 µM, hits give high values] | activation [4] 1.62% [at 15.8 µM] | activation [19] -0.595% [at 11.8 µM] | activity change, negative = cytotoxicity [6] -2.07% [at 13.5 µM] | activity change, negative = cytotoxicity [7] -5.78% [at 13.5 µM] | activity change, negative = cytotoxicity [8] 1.59% [at 13.5 µM] | activation [9] 3.48% [at 13.5 µM] | activity, negative = inhibition [10] -8.77% [at 12.7 µM] | activation [11] 3.43% [at 15.9 µM] | activation [14] 0.766% [at 19 µM] | activity change, negative = inhibition [16] -4.86% [at 19 µM] | Potency [20] | activity change, negative = inhibition [18] -10.9% [at 18.9 µM]

C=C(C)C(=O)OCC(C)(C)COC(=O)C(=C)C
inactive: Potency [1] | Potency [2] | Potency [3] | outcome [4] | Potency [5] | Potency [6] | Potency [7] | Potency [8] | Potency [9] | Potency [10] | Potency [11] | Potency [12] | Potency [13] | Potency [14] | Potency [15] | Potency [16] | Potency [17] | Potency [18]

COc1ccccc1OCC(O)COC(N)=O (stereo unspecified)
inactive: Potency [1] | Potency [2] | Potency [3] | outcome [4] | Potency [5] | Potency [6] | Potency [7] | Potency [8] | Potency [9] | Potency [14] | Potency [15] | Potency [16] | Potency [20] | Potency [17] | Potency [18]
